The values below come from ChEMBL document CHEMBL1961873, “Compounds: GSK PKIS; Assays: Nanosyn kinase panel” (2012).

Assay [1] addresses T1, Ephrin type-B receptor 2 (Homo sapiens) (UniProt P29323).
T1 sequence (whole entry): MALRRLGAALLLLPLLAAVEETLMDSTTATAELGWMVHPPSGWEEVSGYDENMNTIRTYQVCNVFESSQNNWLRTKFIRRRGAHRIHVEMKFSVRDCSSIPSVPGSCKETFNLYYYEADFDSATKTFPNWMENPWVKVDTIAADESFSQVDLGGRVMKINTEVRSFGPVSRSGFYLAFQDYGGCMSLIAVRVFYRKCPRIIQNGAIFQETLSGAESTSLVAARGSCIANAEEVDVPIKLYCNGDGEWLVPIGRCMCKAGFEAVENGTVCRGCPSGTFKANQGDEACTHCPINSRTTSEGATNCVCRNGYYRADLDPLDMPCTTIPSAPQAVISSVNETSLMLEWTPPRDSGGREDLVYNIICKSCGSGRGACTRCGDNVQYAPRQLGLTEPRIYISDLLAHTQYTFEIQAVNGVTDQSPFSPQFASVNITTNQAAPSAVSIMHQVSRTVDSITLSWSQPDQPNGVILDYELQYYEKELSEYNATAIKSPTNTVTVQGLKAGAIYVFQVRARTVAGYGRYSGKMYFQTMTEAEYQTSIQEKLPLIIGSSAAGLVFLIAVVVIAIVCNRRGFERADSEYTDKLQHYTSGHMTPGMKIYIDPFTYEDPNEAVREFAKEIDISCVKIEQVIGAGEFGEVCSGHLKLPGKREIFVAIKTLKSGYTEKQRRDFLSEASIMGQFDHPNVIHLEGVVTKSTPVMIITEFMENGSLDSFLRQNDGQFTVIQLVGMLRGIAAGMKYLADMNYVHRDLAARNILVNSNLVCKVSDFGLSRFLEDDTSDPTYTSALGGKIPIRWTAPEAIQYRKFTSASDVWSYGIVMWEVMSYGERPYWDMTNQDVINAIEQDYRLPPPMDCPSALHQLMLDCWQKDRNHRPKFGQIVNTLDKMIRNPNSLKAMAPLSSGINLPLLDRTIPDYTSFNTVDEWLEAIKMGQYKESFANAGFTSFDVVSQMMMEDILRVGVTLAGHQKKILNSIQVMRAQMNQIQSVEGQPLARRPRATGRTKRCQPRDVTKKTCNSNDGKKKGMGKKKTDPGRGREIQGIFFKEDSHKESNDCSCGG
The conditions noted are these: at 1 µM.

Assay [2] deals with T2, Ephrin type-B receptor 3 (Homo sapiens) (UniProt P54753).
T2 sequence (whole entry): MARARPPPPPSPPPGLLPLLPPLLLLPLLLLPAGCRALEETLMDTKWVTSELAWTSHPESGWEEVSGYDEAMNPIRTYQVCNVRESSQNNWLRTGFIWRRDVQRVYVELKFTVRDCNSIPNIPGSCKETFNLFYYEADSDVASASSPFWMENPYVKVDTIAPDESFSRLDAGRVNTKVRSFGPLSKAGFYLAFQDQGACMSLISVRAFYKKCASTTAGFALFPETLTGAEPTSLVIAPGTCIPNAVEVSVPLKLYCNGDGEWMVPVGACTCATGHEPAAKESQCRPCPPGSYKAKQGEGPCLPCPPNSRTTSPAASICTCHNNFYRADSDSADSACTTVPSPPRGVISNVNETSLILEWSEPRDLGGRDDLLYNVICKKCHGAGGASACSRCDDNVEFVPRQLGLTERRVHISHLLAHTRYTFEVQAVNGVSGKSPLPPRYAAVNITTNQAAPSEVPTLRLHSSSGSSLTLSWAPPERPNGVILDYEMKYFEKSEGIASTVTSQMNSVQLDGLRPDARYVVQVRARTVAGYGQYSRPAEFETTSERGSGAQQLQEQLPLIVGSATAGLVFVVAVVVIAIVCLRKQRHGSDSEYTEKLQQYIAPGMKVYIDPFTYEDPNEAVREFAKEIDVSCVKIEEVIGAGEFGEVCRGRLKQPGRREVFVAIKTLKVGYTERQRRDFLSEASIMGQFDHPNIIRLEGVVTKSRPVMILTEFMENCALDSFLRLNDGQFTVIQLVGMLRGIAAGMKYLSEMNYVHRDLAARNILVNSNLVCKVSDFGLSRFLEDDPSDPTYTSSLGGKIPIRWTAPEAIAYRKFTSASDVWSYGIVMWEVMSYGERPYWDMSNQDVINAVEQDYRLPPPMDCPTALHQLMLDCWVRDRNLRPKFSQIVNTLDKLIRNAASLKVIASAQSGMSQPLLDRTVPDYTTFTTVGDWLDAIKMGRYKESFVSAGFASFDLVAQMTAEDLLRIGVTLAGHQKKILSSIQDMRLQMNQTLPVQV
The conditions noted are these: at 0.1 µM.

Assay [3] deals with T2, Ephrin type-B receptor 3 (Homo sapiens). The conditions noted are these: at 1 µM.
The target of assay [4] is T3, Ephrin type-B receptor 4 (Homo sapiens) (UniProt P54760).
T3 sequence (whole entry): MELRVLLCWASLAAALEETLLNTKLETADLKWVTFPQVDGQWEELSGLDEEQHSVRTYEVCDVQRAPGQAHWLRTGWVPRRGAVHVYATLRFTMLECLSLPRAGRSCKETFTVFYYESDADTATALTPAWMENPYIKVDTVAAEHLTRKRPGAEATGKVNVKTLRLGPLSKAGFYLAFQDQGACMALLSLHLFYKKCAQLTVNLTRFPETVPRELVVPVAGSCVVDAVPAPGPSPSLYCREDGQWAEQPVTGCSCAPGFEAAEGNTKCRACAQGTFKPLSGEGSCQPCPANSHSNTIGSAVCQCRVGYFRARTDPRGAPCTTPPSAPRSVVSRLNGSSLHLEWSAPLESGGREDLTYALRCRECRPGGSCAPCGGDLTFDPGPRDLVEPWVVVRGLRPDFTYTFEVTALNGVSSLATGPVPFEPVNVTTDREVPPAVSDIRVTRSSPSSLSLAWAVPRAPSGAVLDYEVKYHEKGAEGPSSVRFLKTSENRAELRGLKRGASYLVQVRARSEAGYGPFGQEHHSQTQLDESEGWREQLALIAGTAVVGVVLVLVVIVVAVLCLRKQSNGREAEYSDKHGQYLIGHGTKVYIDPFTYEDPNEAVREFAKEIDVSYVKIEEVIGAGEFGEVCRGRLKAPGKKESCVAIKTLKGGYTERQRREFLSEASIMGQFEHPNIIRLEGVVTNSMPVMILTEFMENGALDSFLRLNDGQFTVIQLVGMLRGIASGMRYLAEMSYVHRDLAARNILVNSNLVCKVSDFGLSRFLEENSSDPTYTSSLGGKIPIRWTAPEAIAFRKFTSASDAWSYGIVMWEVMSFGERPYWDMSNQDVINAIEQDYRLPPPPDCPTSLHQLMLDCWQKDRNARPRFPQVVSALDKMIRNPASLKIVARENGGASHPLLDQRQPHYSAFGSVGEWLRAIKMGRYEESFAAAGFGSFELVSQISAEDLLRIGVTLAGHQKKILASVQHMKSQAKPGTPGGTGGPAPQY
The conditions noted are these: at 0.1 µM.

Assay [5] has as its target T3, Ephrin type-B receptor 4 (Homo sapiens). The conditions noted are these: at 1 µM.
Assay [6] addresses Receptor tyrosine-protein kinase erbB-2 (Homo sapiens) (UniProt P04626). The note with it: at 0.1 µM.
Assay [7] shares this target. The note with it: at 1 µM.
Assay [8] concerns the target Receptor tyrosine-protein kinase erbB-4 (Homo sapiens) (UniProt Q15303). The note with it: at 0.1 µM.
Assay [9] has the same target. The conditions noted are these: at 1 µM.
The target of assay [10] is Tyrosine-protein kinase Fer (Homo sapiens) (UniProt P16591). The note with it: at 0.1 µM.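 Note: reported figures are averaged percent inhibition of FER.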

Several values for one entry are separate records, joined by “and”; a condition that tells them apart may be missing. Identical values can stand only once.

Sequence of Receptor tyrosine-protein kinase erbB-4 (Homo sapiens) (Q15303 whole entry): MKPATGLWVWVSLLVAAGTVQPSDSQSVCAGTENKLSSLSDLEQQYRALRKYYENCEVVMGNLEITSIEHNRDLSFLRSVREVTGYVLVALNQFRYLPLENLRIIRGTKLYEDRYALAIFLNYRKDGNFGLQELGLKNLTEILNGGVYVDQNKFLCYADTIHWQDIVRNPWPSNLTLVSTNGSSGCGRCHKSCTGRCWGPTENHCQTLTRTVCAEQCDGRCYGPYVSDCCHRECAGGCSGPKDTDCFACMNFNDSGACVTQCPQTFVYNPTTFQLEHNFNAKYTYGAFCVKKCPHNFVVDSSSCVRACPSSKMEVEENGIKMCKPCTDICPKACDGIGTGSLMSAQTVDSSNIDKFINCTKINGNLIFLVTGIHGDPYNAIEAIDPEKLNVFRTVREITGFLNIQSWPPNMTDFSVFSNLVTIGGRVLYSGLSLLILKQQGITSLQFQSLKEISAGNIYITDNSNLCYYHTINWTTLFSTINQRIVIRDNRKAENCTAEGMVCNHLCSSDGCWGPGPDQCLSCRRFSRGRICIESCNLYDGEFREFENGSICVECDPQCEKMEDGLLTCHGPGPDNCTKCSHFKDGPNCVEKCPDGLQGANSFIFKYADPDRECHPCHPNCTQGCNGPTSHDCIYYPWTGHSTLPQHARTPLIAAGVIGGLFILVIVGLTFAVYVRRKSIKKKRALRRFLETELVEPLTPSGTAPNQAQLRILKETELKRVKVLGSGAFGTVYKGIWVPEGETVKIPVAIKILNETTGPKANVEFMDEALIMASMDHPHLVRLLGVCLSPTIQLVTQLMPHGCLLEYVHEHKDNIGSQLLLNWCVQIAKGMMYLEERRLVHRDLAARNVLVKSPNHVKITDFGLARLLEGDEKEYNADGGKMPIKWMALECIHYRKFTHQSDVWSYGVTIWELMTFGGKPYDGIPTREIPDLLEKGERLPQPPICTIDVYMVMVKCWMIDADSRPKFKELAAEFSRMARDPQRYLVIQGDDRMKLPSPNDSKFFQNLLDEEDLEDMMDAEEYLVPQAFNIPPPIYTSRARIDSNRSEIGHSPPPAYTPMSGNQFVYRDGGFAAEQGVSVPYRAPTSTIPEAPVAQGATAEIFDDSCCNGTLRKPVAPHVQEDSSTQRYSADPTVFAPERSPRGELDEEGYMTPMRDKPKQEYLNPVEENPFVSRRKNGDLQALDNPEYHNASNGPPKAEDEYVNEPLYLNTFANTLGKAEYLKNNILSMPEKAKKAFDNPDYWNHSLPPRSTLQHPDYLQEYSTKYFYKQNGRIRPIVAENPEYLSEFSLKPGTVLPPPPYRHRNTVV
Sequence of Receptor tyrosine-protein kinase erbB-2 (Homo sapiens) (P04626 whole entry): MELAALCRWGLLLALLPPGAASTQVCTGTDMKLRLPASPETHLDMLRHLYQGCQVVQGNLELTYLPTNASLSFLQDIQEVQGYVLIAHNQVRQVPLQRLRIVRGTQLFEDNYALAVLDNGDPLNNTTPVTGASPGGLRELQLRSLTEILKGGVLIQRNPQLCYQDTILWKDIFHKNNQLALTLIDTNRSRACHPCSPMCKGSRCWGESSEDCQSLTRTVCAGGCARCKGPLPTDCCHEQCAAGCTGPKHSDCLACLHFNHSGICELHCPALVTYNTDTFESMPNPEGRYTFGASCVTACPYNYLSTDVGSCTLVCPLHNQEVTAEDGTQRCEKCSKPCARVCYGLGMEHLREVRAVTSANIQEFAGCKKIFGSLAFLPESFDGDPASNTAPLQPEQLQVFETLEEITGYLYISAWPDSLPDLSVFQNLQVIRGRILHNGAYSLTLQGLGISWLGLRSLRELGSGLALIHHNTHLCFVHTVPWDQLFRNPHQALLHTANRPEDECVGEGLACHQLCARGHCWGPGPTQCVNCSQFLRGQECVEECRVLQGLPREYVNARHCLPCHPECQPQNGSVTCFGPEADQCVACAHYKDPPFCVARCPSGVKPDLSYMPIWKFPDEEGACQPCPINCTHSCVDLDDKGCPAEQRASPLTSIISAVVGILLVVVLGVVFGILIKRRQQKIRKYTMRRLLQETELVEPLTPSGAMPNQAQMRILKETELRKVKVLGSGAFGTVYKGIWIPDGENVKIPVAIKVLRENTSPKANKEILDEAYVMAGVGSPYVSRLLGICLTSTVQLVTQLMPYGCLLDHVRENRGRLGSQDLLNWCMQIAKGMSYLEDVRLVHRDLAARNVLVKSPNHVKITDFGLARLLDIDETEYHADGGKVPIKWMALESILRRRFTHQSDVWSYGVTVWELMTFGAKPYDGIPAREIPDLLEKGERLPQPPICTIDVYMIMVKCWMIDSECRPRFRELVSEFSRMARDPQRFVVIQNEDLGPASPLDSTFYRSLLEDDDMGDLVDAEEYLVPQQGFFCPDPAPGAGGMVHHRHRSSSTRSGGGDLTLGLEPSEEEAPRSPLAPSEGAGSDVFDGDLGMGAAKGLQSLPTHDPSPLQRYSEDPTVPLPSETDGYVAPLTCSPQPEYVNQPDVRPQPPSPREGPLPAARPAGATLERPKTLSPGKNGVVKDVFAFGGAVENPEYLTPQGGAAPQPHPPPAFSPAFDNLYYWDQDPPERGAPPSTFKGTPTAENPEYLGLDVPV
Sequence of Tyrosine-protein kinase Fer (Homo sapiens) (P16591 whole entry, looked up): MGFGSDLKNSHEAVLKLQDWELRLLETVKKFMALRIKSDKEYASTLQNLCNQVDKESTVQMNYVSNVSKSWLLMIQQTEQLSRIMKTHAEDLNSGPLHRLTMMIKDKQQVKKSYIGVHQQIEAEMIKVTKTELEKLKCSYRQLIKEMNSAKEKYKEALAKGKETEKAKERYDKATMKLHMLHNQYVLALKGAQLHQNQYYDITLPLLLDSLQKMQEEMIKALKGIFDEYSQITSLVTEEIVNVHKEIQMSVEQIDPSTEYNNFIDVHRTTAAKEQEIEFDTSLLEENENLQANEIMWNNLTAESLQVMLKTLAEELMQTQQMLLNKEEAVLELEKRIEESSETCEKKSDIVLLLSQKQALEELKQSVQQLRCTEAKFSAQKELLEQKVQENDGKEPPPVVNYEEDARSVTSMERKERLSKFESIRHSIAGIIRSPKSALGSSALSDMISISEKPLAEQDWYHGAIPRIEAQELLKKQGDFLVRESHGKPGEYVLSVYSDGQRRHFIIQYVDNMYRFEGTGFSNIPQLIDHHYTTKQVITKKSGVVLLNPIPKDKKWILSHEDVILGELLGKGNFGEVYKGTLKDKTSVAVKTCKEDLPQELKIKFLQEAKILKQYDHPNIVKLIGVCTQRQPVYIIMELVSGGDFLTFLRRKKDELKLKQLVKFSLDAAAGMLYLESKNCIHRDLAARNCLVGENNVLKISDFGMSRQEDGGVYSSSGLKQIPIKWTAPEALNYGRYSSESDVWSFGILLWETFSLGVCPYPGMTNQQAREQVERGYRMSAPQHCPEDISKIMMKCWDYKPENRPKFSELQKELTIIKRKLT

With `CS(=O)(=O)CCNCc1ccc(-c2ccc3ncnc(Nc4ccc(OCc5cccc(C(F)(F)F)c5)cc4)c3c2)o1`, the inhibition in assay [1] came to 6.28%; in [2] it was 3.02%; in assay [3], 3.57%; in assay [4] it was 0.6%; in assay [5], 2.19%; in assay [6], 4.88%. The inhibition in assay [7] is 3.5%; in assay [8], 7.3%; in assay [9] it was 28.5%; in assay [10], -1.96%.

`Nc1nonc1-c1nc2cnccc2n1C1CC1`: the inhibition is 14.2% and 3.79% in [1]; 5.08% and 1.12% in assay [2]; 6.13% and -2.08% in assay [3]; 2.51% and -2.43% in assay [4]; 1.45% and -3.41% in assay [5]; 1.64% and 0.4% in assay [6]. Besides, the inhibition in assay [7] is -1.67% and -0.01%; in [8], 1.55% and 2.22%; in [9] it was 6.98% and 0.35%; in assay [10], 2% and 1.26%.

Consider `CCOc1ccc2c(-c3ccnc(Nc4cc(OC)cc(C(F)(F)F)c4)n3)cnn2n1`, for which the inhibition in assay [1] was 8.72%; in assay [2], 2.9%; in assay [3] it was 1.21%; in assay [4] it was 2.17%; in assay [5], 1.74%; in [6] it was 2.32%. Also, the inhibition was determined as 2.46% in assay [7], 4.82% in [8], 4.44% in assay [9] and 2.36% in [10].

Take `CNC(=O)c1ncccc1Nc1nc(Nc2cc3c(cc2OC)CCCN3C(=O)CN(C)C)nc2[nH]ccc12`: the inhibition is 9.33% in assay [1]; 4.77% in [2]; -0.74% in [3]; 1.64% in [4]; 2.22% in assay [5]; 3.4% in assay [6]. The inhibition in assay [7] was found to be 3.24%; in [8] it was 10.7%; in [9] it was 20.2%; in [10], 71.3%.

As for `CC1(C)CC(n2cnc(-c3ccc(F)cc3)c2-c2ccnc(N)n2)CC(C)(C)N1`, the inhibition in assay [1] is 4.85%; in [2], 3.09%; in [3] it was 1.51%; in [4], 0.27%; in assay [5] it was 0.62%; in assay [6], -1.2%. For the same compound, the inhibition in [7] is -3.03%; in assay [8] it was 0.19%; in [9], 3.58%; in [10], 3.41%.

As for `Cc1cc(O)cc(C)c1/C=C/c1cncc(C(N)=O)c1`, the inhibition in [1] stood at 56.7%; in [2] it was 5.06%; in assay [3], 9.99%; in assay [4], 9.23%; in assay [5] it was 46.1%; in [6], 5.08%. Moreover, the inhibition is -0.51% in assay [7], 12.7% in assay [8], 14.4% in assay [9] and 2% in assay [10].

Take `NC(=O)c1ccc2c(-c3ccnc(NCCCO)n3)c(-c3ccc(F)cc3)nn2c1`: the inhibition in assay [1] came to 40.3%; in assay [2], 4.52%; in assay [3], 4.65%; in assay [4], 4.6%; in [5], 11.4%; in assay [6], 2.1%. The inhibition in [7] amounted to 3.13%; in assay [8], 16.8%; in assay [9], 39%; in assay [10], 6.31%.

Turning to `CCCNc1cccc(-n2ncc3c(N/N=C/c4ccncc4)ncnc32)c1`, the inhibition in assay [1] is 9.31%; in assay [2] it was -1.29%; in assay [3] it was 1.75%; in assay [4], 1.55%; in assay [5], 5.77%; in [6], 2.33%. In addition, the inhibition in assay [7] is 4.49%; in assay [8], 11.8%; in [9] it was 43%; in assay [10], -0.72%.

The inhibition is the drop in the measured response relative to a control, in per cent.
